# Results taken from publication PMC5540273 (PLoS ONE, 2017).
# Columns and labels:
# ERK1 = test system: T1, ERK1
# T1 construct: gene MAPK3
# ERK5 = test system: T2, ERK5
# T2 construct: gene MAPK7
# ERK8 = test system: T3, ERK8
# T3 construct: gene MAPK15
# GRK2 = test system: T4, GRK2
# T4 construct: gene ADRBK1
# GRK3 = test system: T5, GRK3
# T5 construct: gene ADRBK2
# HASPIN = test system: T6, HASPIN
# T6 construct: gene GSG2
# 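Also: kd values determined as follow-up on hits from a single-replicate KINOMEscan panel screen.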
smiles,measurement,setting,value
Cc1ccc(O)cc1Nc1cc(C(F)(F)F)nc2ccc(-c3ccncc3)cc12 [GW630823],Kd,EPHA7,> 10 µM
Cn1ccc2ncnc(Nc3ccc(Oc4cccc(Cl)c4)c(Cl)c3)c21,Kd,EPHA7,> 10 µM
same,Kd,EPHA8,> 10 µM
Nc1n[nH]c2nnc(-c3ccccc3)cc12 [SB-517389],Kd,EPHB2,> 10 µM
same,Kd,HIPK3,0.29 µM
CC(C)(C)OC(=O)NC1CCCN(c2cc(-c3ccc4c(N)n[nH]c4c3)nc(N)n2)C1 (stereo not shown) [GSK2286096],Kd,EPHB2,> 10 µM
Nc1nc(-c2ccc3c(N)n[nH]c3c2)cc(N2CCC[C@@H](C(=O)Nc3ccccc3)C2)n1.O=C(O)C(F)(F)F.O=C(O)C(F)(F)F [GSK2288359],Kd,ERK1,5.3 µM
O=C(Nc1ccccc1F)NC1CCN(c2ccnc(Nc3ccc(F)cc3)n2)C1 (stereo not shown) [GSK1379722],Kd,ERK1,> 10 µM
Cc1ccc(NC(=O)c2cccc(C#N)c2)cc1-c1ccc(C(=O)Nc2ccncc2)cc1 [GSK1398463],Kd,ERK5,> 10 µM
same,Kd,FRK,0.19 µM
Cc1ccc(C)c(NC(=O)NCCNc2ccnc(Nc3ccc(F)cc3)n2)c1 [GSK1379878],Kd,ERK5,> 10 µM
c1ccc(-c2ccc3c(-c4ccnc(Nc5ccc6c(c5)OCCO6)n4)cnn3n2)cc1 [GW818941],Kd,ERK8,0.67 µM
O=C(Nc1ccccc1)Nc1ccc(Oc2ccc3nccn3n2)cc1,Kd,ERN1,> 10 µM
CCC(CC)(CC)n1cnc2c(N)ncnc21 [SKF-97620],Kd,FGFR2,> 10 µM
FC(F)(F)c1ccc(-c2nn3ncccc3c2-c2ccnc(Nc3cccc(C(F)(F)F)c3)n2)cc1 [GW828205],Kd,FGFR2,> 10 µM
O=C(Nc1n[nH]c2nc(-c3ccco3)c(Br)cc12)c1ccc(CN2CCCC2)cc1.O=C(O)[C@H](O)[C@@H](O)C(=O)O [SB-742352],Kd,FLT3,0.045 µM
COc1ccc(NC(=O)Nc2ccc(C)c(-c3ccc(C(=O)Nc4ccncc4)cc3)c2)cc1 [GSK1398475],Kd,FLT3,2.2 µM
Cl.O=S(=O)(c1cccc(F)c1)c1ccc(Nc2ncnc3cc(Br)sc23)cc1Cl [GSK306886],Kd,FLT4,> 10 µM
CCc1nc(-c2cccc(N(C)S(=O)(=O)c3ccccc3)c2)c(-c2ccnc(Nc3ccc(N4CCN(C(C)=O)CC4)nc3)n2)s1 [GSK1645895],Kd,GAK,0.25 µM
COC(=O)c1c(-c2ccccc2)c2cc(Cl)ccc2c(=O)n1Cc1ccc(S(C)(=O)=O)cc1,Kd,GAK,> 10 µM
CNc1nccc(-c2c(-c3ccc(F)cc3)ncn2C2CCN(C)CC2)n1 [SB-222903],Kd,GRK2,> 10 µM
COc1ccc(NC(=O)c2ccc(-c3cc(-c4nnc(C)o4)ccc3C)cc2)cc1 [GW595885],Kd,GRK3,> 10 µM
Cn1cc(-c2ccc3c(c2)CCN3C(=O)Cc2cccc(C(F)(F)F)c2)c2c(N)ncnc21 [GSK2606414],Kd,GRK4,> 10 µM
Nc1nc(-c2cccnc2)c(-c2ccnc3ccccc23)s1 [GW684083],Kd,HASPIN,0.65 µM
Cl.Cl.c1ccc(-c2cc3ccncc3cc2OC2CCNCC2)cc1 [GSK1122999],Kd,HASPIN,0.09 µM
